Source: PubChem
ULK1 inh – human ULK1 kinase inhibition, primary screen; O75385; AlphaScreen Atg13 phosphorylation by ULK1, luminescence; inhibition, % at 5.96 µM; hit rate 1.9% among 30,000; AID 1259251; in the data active = inhibition above about 43%
ASK1 inh – human ASK1 kinase inhibition, primary screen; Q99683; AlphaScreen MKK6 phosphorylation by ASK1, luminescence; inhibition, % at 7.44 µM; hit rate 0.99% among 22,000; in the data active = inhibition above about 35%
Target sequence (Q99683 whole entry, looked up): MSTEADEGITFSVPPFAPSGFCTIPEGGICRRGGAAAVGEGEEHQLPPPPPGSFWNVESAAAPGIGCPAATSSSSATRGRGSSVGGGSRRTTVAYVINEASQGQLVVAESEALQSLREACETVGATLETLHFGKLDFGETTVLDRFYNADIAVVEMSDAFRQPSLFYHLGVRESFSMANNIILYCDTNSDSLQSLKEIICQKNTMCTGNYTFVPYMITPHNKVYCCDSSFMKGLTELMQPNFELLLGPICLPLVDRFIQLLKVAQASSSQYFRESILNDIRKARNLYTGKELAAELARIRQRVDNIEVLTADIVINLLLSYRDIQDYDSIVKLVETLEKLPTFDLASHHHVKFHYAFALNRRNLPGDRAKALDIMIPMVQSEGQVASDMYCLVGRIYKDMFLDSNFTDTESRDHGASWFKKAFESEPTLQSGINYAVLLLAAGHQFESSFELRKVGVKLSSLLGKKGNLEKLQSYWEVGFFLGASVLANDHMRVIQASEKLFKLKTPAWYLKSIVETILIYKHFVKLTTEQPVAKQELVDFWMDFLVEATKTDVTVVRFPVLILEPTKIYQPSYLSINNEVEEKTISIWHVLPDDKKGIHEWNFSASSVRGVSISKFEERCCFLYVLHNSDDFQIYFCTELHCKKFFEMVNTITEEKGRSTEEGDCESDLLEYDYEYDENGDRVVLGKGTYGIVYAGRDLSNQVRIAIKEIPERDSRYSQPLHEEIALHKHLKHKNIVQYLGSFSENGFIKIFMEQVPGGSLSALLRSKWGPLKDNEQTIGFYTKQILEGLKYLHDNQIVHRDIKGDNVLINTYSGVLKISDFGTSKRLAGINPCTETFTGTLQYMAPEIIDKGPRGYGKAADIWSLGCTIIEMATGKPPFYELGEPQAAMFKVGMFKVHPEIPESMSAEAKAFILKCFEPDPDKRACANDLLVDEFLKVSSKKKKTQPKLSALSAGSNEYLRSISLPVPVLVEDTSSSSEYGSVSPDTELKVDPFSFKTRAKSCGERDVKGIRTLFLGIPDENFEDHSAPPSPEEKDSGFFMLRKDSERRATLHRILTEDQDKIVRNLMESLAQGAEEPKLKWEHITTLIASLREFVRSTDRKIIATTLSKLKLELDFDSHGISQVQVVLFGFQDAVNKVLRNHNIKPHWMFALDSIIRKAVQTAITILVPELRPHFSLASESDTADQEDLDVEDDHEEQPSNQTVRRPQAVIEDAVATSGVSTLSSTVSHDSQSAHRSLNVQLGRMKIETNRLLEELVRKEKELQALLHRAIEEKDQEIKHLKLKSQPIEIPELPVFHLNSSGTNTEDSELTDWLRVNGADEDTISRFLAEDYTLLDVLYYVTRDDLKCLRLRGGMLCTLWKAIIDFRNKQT
Of the large screens only hits and unclear results are named; the others gave an inactive call. Rows were chosen to be rich in hits. Some 2.4% of all compounds tested hit in one or more screens of this group.

O=S(=O)(O)c1cc(I)c(O)c2ncccc12	ULK1 inh 45 (no result: ASK1 inh)
CC(C)N(CCNc1nc(N2CCc3ccccc3C2)nc2c1ncn2Cc1ccc(C(F)(F)F)cc1)C(C)C	none
O=C1NCc2cccc(Nc3ccnc(Nc4ccc(N5CCOCC5)cc4)c3)c21	none
OCC1CCCN1c1cc(NC2CCN(Cc3ccccc3)CC2)ncn1 (stereo not given)	none
N[C@H]1CCC[C@@H](C(=O)Nc2ccc3cnccc3c2)C1	ULK1 inh 66
c1ccc(Oc2ccc(Nc3nc(N4CCOCC4)nc4c3ncn4-c3ccccc3)cc2)cc1	none
c1ccc(-n2cnc3c(NCc4cccnc4)nc(Nc4cccnc4)nc32)cc1	none
CCNc1ccc(N2CCC(C(=O)Nc3ccccc3)CC2)nn1	none
CC(C)n1cnc2c(Nc3ccc(N4CCOCC4)cc3)nc(Nc3cccnc3)nc21	ULK1 inh 49
O=C(Nc1ccc2[nH]ncc2c1)[C@H]1CCCN1	ULK1 inh 45
COc1ccc(CNC(=O)CCCC(=O)Nc2cc(C)on2)cc1	none (no result: ASK1 inh)
N[C@@H]1CC[C@@H](C(=O)Nc2ccc3[nH]ncc3c2)C1	ULK1 inh 65
CC(C)n1cnc2c(Nc3ccc(N4CCOCC4)cc3)nc(Nc3ccncn3)nc21	ULK1 inh 52
O=C(Nc1ccc(N2CCOCC2)cc1)c1cncc(-c2cccs2)c1	none
CCN(CC)C(=O)C1CCCN(c2nc(NCc3cccnc3)c3cc(OC)c(OC)cc3n2)C1 (stereo not given)	none
COc1cc(C(=O)NS(=O)(=O)c2ccccc2C)ccc1Cc1cn(C)c2ccc(NC(=O)OC3CCCC3)cc12	ULK1 inh 65 (no result: ASK1 inh)
CCNc1cc(C(=O)Nc2ccc(N3CCOCC3)cc2)ccn1	none
CC(C)n1cnc2c(Nc3ccc(N4CCOCC4)cc3)nc(Nc3ccccn3)nc21	ULK1 inh 69
Cc1ccc(S(=O)(=O)n2ncc3cc(Nc4ccccc4)cnc32)cc1	none
COCOc1ccccc1C1=NOC(C(=O)Nc2cnn(-c3cccc(C(=O)NCCN4CCOCC4)c3)c2)C1 (stereo not given)	none
O=C(NCc1cc(F)cc(F)c1)c1cn2cc(-c3cn[nH]c3)ccc2n1	none
COc1ccc(-c2nc(Nc3ccc(NC(C)=O)cc3)c3ncn(C(C)C)c3n2)cn1	ULK1 inh 50
CC(=O)Nc1ccc(NC(=O)c2cccc(Nc3ccc(-n4ccnc4)cc3)n2)cc1	none
CC(C)c1cc(C(C)C)c(CC(=O)NS(=O)(=O)Oc2c(C(C)C)cccc2C(C)C)c(C(C)C)c1	ULK1 inh 85 (no result: ASK1 inh)
CC(=O)Nc1ccc(Nc2nc(NC3CCC(O)CC3)nc3c2ncn3C(C)C)cc1 (stereo not given)	ULK1 inh 62
Nc1cccc(-c2nc(NCc3nc4ccccc4[nH]3)c3ncn(CCN4CCCC4=O)c3n2)c1	none
CC(C)NC(=O)c1cccc(NC(=O)Nc2ccc(-c3ncnc4[nH]cc(Cl)c34)cc2)c1	ULK1 inh 70
Cc1ccc(-c2cccc3cnc(Nc4cccc(C(=O)N5CCOCC5)c4)nc23)cn1	ULK1 inh 64
CC[C@@H](C(=O)[C@@H](C)[C@@H](O)[C@H](C)[C@@H]1O[C@@H]([C@@H](CC)C(=O)O)CC[C@@H]1C)[C@H]1O[C@]2(C=C[C@@H](O)[C@]3(CC[C@@](C)([C@H]4CC[C@](O)(CC)[C@H](C)O4)O3)O2)[C@H](C)C[C@@H]1C	none (no result: ASK1 inh)
c1ccc2sc(-c3cnc(N4CCCCC4)nc3)cc2c1	none (no result: ASK1 inh)
CC(=O)c1cccc(-c2ccc(C(=O)NCCc3ccc(O)cc3)s2)c1	none
Cc1nc(C)n(-c2ccc(Nc3nccc(-c4cncc(F)c4)n3)cc2)n1	none
COc1cccc(CN(CCN)C(=O)Nc2ccc(-c3cn[nH]c3)cc2OCCCO)c1	ULK1 inh 78
O=C(Nc1ccccc1)C1CCN(c2ccc(Nc3ccc(-n4ccnc4)cc3)nn2)CC1	none
O=C(Nc1ccc(-c2cn[nH]c2)cc1)C1COc2ccccc2O1 (stereo not given)	none
Fc1cc(-c2nc(Nc3cccc(Cn4cccn4)c3)ncc2F)cc(N2CCOCC2)c1	none
COc1ccccc1N1C(=O)C2C3c4ccccc4C(C(C)O)(c4ccccc43)C2C1=O (stereo not given)	none (no result: ASK1 inh)
CC(C)n1cnc2c(NC3CC3)nc(Nc3ccc(N4CCOCC4)cc3)nc21	none
COc1cccc(CN(CCCN(C)C)C(=O)Nc2ccc(-c3cn[nH]c3)cc2OC)c1	none
CC(=O)Nc1ccc(Nc2nc(-c3ccc(N4CCOCC4)nc3)nc3c2ncn3C(C)C)cc1	ULK1 inh 44
COc1ccc(C(=O)COC(C)=O)cc1OC	none (no result: ASK1 inh)
CC(C)n1cnc2c(Nc3ccccc3)nc(NC3CCC(O)CC3)nc21 (stereo not given)	ULK1 inh 56
O=C(Nc1ccccc1)c1ccc2nc(NCc3ccc4c(c3)OCO4)sc2c1	none
Cc1nc2sc3c(c2c(=O)n1N=C1C=CC(=O)C=C1)CCCC3	none (no result: ASK1 inh)
Cc1ccc(-c2cccc3cnc(NC4CCN(C(=O)N5CCCC5)C4)nc23)cn1 (stereo not given)	none
Cc1cc(Nc2ccc(N3CCOCC3)cc2)nc(Cl)n1	none
Nc1nc(NCCCN2CCCC2=O)cc(NCCN2CCOCC2)n1	none
CC(C)n1cnc2c(Nc3ccc(N4CCOCC4)cc3)nc(-c3cccc(N)c3)nc21	none
CC(=O)Nc1ccc(Nc2cc(C)nc(N3CCc4ccccc4C3)n2)cc1	none
O=C1CCCN1CCn1cnc2c(Nc3ccccc3)nc(Nc3ccc(C(F)(F)F)cc3)nc21	none
O=C(c1ccccc1Br)N1CCN(CC(O)COc2ccccc2)CC1 (stereo not given)	none (no result: ASK1 inh)
CCOc1ccc(-c2cc(=O)c3cc(NC(=O)c4ccc(OC)c(OC)c4)ccc3o2)cc1	none (no result: ASK1 inh)
c1ccc(OCCNc2nc(Nc3cnccn3)nc3nc[nH]c23)cc1	none
O=C(Nc1ccc(N2CCOCC2)cc1)c1cccc(Nc2ccc(N3CCOCC3)cc2)n1	ULK1 inh 48
Oc1c(Cl)cc(Cl)c2cccnc12	none (no result: ASK1 inh)
Nc1cccc(-c2ccc(C(=O)NCCc3ccc(O)cc3)s2)c1	ULK1 inh 43
COc1cccc(-c2cccc3cnc(Nc4ccc(-n5cnc(C)n5)cc4)nc23)c1	none
NC(=O)c1ccccc1Nc1ccnc(Nc2cccnc2)c1	none
CC(NC(=O)c1ccccc1Br)c1ccccc1 (stereo not given)	none (no result: ASK1 inh)
CC(C)n1cnc2c(Nc3ccc(N4CCOCC4)cc3)nc(Nc3ccc(N4CCOCC4)cc3)nc21	none
COc1ccc(-c2cc(Nc3ccc(N4CCOCC4)cc3)nc(N)n2)cn1	none
Cc1cnc(-c2ccc(N3CCOCC3)nc2)nc1Nc1ccccc1	ULK1 inh 44
Cc1cc(Nc2ccc(N3CCOCC3)cc2)nc(N2CCc3ccccc3C2)n1	ASK1 inh 58
CC(C)n1cnc2c(Nc3ccc(N4CCOCC4)cc3)nc(Nc3nccc4ccccc34)nc21	none
COc1ccc(CCNc2cc(C)nc(Nc3cc(OC)c(OC)c(OC)c3)n2)cc1	none
Nc1cccc(-c2nc(NCCCN3CCCC3=O)c3ncn(-c4ccsc4)c3n2)c1	none
Cc1ncn(-c2ccc(Nc3nccc(-c4ccc(N5CCCC(CO)C5)c(C#N)c4)n3)cc2)n1 (stereo not given)	ULK1 inh 65
CC(=O)N1CCN(CCNC(=O)c2cccc(-n3ncc4cc(Nc5cccc(C)c5Cl)ccc43)c2)CC1	none
CC(=O)Nc1ccc(Nc2cc(Nc3nc4ccccc4n3C)ncn2)cc1	none
COc1ccc(C(=O)c2oc3ccc(NC(C)=O)cc3c2C)cc1	ULK1 inh 58 (no result: ASK1 inh)
CC(=O)Nc1ccc(Nc2nc(-c3ccc(C(N)=O)cc3)nc3c2ncn3C(C)C)cc1	ULK1 inh 75
Fc1cc(-c2nc(Nc3cccc(CN4CCOCC4)c3)ncc2F)cc(N2CCOCC2)c1	ULK1 inh 45
N[C@H]1CC[C@@H](C(=O)Nc2ccc3[nH]ncc3c2)C1	ULK1 inh 72
